In ChEMBL document CHEMBL3988442, “University of Dundee, Small-Polar-MMV Screening Library” (2021) one finds Percent Effect data, which are given here for 11 molecules.

Holding throughout (parameters): scale not given: direction of the effect not stated beside the values
Experiment [1] concerns the target Protein translocase subunit SecA (Escherichia coli (strain K12)) (UniProt P10408). As to the kind of experiment: Assay to Identify E. coli SecA ATPase Inhibitors. The class given is functional. The conditions noted are these: 30 µM.
For experiment [2], the target named is T1, Ubiquitin-activating enzyme e1, putative (Leishmania donovani (strain BPK282A1)) (UniProt E9BSI1).
T1 sequence (whole entry): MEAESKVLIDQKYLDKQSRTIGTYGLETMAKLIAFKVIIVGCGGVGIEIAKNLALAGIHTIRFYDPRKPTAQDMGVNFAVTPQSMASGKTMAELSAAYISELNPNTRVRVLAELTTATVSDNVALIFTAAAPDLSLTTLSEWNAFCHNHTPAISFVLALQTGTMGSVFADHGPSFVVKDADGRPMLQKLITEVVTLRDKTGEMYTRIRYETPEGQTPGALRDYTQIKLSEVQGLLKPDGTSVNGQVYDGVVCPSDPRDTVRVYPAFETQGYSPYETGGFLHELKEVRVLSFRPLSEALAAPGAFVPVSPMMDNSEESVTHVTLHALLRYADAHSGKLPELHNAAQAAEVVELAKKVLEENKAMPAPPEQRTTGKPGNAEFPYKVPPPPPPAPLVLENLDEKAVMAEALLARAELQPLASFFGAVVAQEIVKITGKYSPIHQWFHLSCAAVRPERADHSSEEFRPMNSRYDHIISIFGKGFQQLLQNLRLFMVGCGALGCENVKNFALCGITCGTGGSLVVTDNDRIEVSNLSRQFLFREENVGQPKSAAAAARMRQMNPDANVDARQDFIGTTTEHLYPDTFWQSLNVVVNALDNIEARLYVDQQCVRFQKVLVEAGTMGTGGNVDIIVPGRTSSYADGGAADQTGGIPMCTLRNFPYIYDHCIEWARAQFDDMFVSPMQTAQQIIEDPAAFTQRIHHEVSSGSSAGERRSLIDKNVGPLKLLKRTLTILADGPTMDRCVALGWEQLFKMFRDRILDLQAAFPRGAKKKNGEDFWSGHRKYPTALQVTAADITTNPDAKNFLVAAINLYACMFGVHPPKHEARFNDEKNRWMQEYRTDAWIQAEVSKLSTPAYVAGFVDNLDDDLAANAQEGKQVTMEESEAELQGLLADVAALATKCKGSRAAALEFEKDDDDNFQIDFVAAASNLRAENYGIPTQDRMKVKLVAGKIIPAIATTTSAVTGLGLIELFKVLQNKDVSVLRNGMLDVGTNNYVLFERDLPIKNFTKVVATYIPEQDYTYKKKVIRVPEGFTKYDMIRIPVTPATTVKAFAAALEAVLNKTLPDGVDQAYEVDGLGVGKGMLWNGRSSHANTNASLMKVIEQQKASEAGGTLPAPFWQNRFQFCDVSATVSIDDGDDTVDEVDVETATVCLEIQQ
As to the kind of experiment: Leishmania donovani Ubiquitin Activating Enzyme (LdE1). The class given is functional. As to conditions: 30 µM.

For experiment [3], the target named is AMP-activated protein kinase, AMPK (Homo sapiens) (UniProt P54646+O43741+P54619+Q9UGJ0+Q9Y478+Q13131+Q9UGI9). Nature of the experiment: AMP-dependent Kinase enzyme assay. An in vitro enzyme assay that detects ADP turnover that is directly proportional to AMPK activity. This uses naive AMPK that is activated during the assay with MK-8722. As to conditions: 30 µM. The class given is functional.

For experiment [4], the target named is Sialic acid-binding Ig-like lectin 9 (Homo sapiens) (UniProt Q9Y336). As to the kind of experiment: Hs-Siglec9 ALPHAscreen SOP 20170721. The conditions noted are these: 10 µM. Background: Bead proximity is the source of the signal in Alpha formats.
The test system of another experiment is Trypanosoma cruzi. Nature of the experiment: Trypanosoma cruzi phosphomannomutase and mannose-1-phosphate guanylyltransferase assay. In kind it is functional. As to conditions: 10 µM.
In experiment [5] the target is T2, Arginase-2, mitochondrial (Homo sapiens) (UniProt P78540).
T2 sequence (whole entry): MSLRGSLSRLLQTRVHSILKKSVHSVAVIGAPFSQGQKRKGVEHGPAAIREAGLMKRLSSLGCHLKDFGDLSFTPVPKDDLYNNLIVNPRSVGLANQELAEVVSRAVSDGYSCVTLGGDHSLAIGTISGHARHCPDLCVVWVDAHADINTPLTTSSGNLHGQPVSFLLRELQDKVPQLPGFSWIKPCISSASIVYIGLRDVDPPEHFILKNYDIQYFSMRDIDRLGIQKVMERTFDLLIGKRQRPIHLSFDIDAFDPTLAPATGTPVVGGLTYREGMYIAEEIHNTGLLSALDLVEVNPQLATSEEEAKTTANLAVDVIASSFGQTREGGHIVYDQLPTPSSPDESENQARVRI
As to the kind of experiment: in vitro enzyme assay to detect the production of urea directly proportional to the activity of Arginase II. Also: in the data most compounds retested in dose-response had high values. The class given is functional. The conditions noted are these: 33.3 µM.

Experiment [6] concerns the target T3, Proteasome subunit beta (Trypanosoma cruzi) (UniProt O96673).
T3 sequence (whole entry): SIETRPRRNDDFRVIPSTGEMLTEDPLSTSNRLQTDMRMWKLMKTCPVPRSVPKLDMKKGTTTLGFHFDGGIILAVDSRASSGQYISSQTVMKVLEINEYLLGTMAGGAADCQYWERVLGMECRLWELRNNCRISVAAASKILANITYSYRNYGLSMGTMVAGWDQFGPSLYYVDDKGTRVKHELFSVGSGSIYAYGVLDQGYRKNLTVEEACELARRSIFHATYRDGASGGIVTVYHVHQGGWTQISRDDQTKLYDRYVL
As to the kind of experiment: Trypanosoma cruzi proteasome chymotrypsin-like activity (TcProtChymo) assay. Also: in the data most compounds retested in dose-response had high values. In kind it is functional. As to conditions: 9.37 µM.

For a further experiment, the species on record is Homo sapiens. Nature of the experiment: To identify inhibition of the IFN signalling (Jak-Stat) pathway via expression of an eGFP reporter gene under the control of an IFN-stimulated response element (ISRE) containing MxA promoter. As to conditions: 30 µM. The class given is functional. For orientation: In a reporter assay the amount or activity of a reporter protein is the signal.

The target of experiment [7] is T4, Tyrosyl-tRNA synthetase, putative (Trypanosoma cruzi (strain CL Brener)) (UniProt Q4DSP6).
T4 sequence (whole entry): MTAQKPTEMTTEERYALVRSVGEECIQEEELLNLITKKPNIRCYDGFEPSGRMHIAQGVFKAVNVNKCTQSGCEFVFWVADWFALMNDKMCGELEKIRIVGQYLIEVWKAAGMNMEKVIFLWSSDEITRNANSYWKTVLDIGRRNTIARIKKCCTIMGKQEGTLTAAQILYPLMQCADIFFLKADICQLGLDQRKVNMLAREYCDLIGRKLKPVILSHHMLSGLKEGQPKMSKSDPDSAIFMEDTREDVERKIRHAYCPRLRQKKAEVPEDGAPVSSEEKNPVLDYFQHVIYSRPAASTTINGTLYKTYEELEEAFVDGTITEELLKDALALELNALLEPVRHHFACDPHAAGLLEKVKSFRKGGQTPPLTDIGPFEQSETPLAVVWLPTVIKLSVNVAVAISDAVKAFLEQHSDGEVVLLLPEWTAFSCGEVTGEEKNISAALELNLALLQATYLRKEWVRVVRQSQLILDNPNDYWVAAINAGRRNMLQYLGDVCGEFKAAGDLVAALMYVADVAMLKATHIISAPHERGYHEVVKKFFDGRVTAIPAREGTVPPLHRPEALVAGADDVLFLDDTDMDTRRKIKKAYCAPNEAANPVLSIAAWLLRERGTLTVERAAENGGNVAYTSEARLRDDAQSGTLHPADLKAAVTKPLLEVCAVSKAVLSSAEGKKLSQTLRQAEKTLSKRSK
As to the kind of experiment: Trypanosoma cruzi tyrosyl tRNA synthetase (TcYRS) _High Tyrosine SOP. Also: in the data most compounds retested in dose-response had high values. The class given is functional. As to conditions: 30 µM.

Experiment [8] concerns the target T4, Tyrosyl-tRNA synthetase, putative (Trypanosoma cruzi (strain CL Brener)). Nature of the experiment: Trypanosoma cruzi tyrosyl tRNA synthetase (TcYRS) SOP. The class given is functional. The conditions noted are these: 30 µM.
Experiment [9] concerns the target Chromo domain-containing protein 1 (Saccharomyces cerevisiae (strain ATCC 204508 / S288c) (Baker's yeast)) (UniProt P32657). As to the kind of experiment: ScCHD-1 Enzyme Inhibition Assay. Also: in the data most compounds retested in dose-response had high values. As to conditions: 30 µM. The class given is functional.

SMILES strings stand for the structures. For some of these results: Results with a measured potency or affinity are listed apart.

Chromo domain-containing protein 1 (Saccharomyces cerevisiae (strain ATCC 204508 / S288c) (Baker's yeast)), sequence (P32657 whole entry, the tested form may be a part): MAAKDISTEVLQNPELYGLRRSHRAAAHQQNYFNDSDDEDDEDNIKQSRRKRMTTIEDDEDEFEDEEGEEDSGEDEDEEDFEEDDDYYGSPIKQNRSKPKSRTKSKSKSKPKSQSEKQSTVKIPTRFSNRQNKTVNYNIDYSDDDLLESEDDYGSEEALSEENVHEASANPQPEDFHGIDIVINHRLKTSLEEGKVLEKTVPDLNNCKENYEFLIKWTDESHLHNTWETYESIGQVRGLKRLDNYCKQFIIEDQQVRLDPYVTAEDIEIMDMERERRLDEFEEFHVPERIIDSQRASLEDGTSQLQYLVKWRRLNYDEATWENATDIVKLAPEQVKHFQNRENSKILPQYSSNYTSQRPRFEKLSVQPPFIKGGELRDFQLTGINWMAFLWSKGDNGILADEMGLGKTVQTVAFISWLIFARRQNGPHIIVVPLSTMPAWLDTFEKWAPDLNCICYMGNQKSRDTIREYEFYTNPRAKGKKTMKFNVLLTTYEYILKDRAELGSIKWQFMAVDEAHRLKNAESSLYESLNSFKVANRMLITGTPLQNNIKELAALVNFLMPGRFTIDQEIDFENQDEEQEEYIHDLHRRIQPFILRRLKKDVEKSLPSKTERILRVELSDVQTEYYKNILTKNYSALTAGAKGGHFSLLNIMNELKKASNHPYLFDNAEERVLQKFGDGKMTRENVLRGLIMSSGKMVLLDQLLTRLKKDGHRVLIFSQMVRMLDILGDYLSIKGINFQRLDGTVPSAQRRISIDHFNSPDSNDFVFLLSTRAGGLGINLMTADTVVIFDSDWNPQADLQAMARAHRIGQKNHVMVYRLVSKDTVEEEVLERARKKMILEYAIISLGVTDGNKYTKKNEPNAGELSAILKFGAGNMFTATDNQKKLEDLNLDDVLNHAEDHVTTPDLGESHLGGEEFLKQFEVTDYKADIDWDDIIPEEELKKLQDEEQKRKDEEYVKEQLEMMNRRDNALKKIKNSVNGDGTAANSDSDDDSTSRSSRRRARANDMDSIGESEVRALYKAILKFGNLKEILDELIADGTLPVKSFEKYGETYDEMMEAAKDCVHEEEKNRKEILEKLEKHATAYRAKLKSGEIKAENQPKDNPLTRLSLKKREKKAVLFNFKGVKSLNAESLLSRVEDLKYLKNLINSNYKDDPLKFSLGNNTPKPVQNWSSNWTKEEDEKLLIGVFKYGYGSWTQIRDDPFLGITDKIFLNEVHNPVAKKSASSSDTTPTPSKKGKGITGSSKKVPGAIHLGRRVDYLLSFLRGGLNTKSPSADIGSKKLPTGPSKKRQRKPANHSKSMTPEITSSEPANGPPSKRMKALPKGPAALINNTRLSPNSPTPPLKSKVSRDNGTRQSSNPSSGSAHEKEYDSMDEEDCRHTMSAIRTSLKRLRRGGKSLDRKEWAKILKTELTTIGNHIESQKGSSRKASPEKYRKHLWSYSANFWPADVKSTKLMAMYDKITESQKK
Sialic acid-binding Ig-like lectin 9 (Homo sapiens), sequence (Q9Y336 whole entry): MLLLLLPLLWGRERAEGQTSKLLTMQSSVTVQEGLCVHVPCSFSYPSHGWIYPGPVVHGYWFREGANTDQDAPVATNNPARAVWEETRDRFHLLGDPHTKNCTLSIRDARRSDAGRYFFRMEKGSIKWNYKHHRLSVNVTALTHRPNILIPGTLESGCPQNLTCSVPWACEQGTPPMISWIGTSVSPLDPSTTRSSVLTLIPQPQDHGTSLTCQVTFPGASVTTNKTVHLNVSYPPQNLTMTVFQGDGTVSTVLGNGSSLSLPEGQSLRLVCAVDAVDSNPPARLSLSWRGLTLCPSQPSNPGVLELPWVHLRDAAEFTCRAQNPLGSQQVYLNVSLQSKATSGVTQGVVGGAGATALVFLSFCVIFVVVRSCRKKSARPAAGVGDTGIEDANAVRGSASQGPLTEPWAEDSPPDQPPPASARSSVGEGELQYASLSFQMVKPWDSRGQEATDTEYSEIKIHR
Protein translocase subunit SecA (Escherichia coli (strain K12)), sequence (P10408 whole entry): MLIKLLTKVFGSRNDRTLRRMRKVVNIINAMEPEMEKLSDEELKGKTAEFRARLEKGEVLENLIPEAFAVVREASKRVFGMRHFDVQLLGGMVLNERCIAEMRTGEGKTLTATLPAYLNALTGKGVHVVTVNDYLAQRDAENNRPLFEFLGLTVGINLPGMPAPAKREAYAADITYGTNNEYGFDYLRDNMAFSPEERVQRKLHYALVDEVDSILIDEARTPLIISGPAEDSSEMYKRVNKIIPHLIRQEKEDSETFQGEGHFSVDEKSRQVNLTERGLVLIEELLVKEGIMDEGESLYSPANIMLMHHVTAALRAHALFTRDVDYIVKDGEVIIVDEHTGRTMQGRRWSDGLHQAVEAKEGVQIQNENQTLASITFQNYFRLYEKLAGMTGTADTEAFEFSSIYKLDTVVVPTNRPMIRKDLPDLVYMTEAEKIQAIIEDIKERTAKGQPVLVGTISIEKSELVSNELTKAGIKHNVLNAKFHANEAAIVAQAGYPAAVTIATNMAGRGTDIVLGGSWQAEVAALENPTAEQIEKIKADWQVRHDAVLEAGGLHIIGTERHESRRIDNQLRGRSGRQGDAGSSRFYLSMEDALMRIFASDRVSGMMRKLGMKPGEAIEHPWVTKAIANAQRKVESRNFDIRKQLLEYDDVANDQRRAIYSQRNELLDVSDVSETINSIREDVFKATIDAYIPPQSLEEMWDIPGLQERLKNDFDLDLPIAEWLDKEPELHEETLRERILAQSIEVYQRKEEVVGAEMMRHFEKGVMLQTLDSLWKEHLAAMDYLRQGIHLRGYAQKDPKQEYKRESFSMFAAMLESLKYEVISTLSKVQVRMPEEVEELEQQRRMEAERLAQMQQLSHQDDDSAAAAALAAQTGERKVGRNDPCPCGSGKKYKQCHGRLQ

With `Cc1nccn1CC1CCCN1CCCc1nc(-c2cccs2)no1` (stereo unspecified), the Percent Effect was -0.0404% in experiment [1]; 21.6% in [2]; -8.26% in [3]; -4.35% in experiment [4]; -2.92% with Trypanosoma cruzi; -11.6% in experiment [5]. In addition, the Percent Effect in experiment [6] turned out to be 13.3%; in the experiment listed under Homo sapiens it was 36.5%; in experiment [7], 3.45%; in experiment [8] it was 13.6%; in experiment [9], 2.34%.
Regarding `c1ccc(CN2CCCC2Cn2cncn2)nc1` (stereo unspecified), the Percent Effect in [1] was -2.52%; in experiment [2], -2.53%; in experiment [3], 3.76%; in experiment [4], 6.27%; with Trypanosoma cruzi it was 3.87%; in experiment [5] it was -0.76%. Also, the Percent Effect was 5.32% in experiment [6]; -14.3% in the experiment listed under Homo sapiens; 9.36% in experiment [7]; 3.8% in experiment [8]; -4.39% in experiment [9].
As to `Cc1cn2c(n1)CCC(NC(=O)c1cc(C(C)C)no1)C2` (stereo unspecified), the Percent Effect was -4.48% in experiment [1]; 10.4% in experiment [2]; 2.99% in [3]; 6.7% in experiment [4]; 1.67% with Trypanosoma cruzi; 1.05% in experiment [5]. The Percent Effect was 4.93% in experiment [6]; 3.25% in the experiment listed under Homo sapiens; 6.67% in experiment [7]; 14.1% in [8]; -23% in experiment [9].
As to `CC(=O)N1CCCN(C(=O)c2csc(-c3ccc(C)cc3C)n2)CC1`, the Percent Effect in experiment [1] is -4.67%; in experiment [2] it was 18.9%; in [3] it was -3.68%; in [4], 14.8%; with Trypanosoma cruzi, 7.15%; in [5], -7.58%. Besides, the Percent Effect in experiment [6] is 5.39%; in the experiment listed under Homo sapiens it was 30%; in experiment [7], 5.94%; in [8] it was 23.2%; in [9] it was -6.02%.
Take `CCN1CCN(C(=O)c2cc(C(=O)OC)nn2-c2ccccc2)CC1`: the Percent Effect was -1.39% in [1]; 18.4% in experiment [2]; 3.57% in experiment [3]; -5.6% in [4]; -5.26% with Trypanosoma cruzi; 11.5% in experiment [5]. Besides, the Percent Effect in experiment [6] was 15.2%; in the experiment filed under Homo sapiens, 20.6%; in experiment [7], 7.35%; in [8] it was 7.32%; in experiment [9], -8.31%.
Regarding `Cc1ccc2ncnc(N3CCOCC3c3c(C)nn(C)c3C)c2c1` (stereo unspecified), the Percent Effect is -3.4% in experiment [1]; 5.33% in experiment [2]; -4.79% in experiment [3]; 3.91% in experiment [4]; -0.487% in the experiment on Trypanosoma cruzi; -0.521% in experiment [5]. Also, the Percent Effect was 16% in [6]; 21.1% in the experiment filed under Homo sapiens; 6.01% in experiment [7]; 8.64% in experiment [8]; -5.67% in experiment [9].
Take `CC(C)CC(=O)N1CC[C@@H]2[C@H](CC1)N(S(C)(=O)=O)CCS2(=O)=O`: the Percent Effect was -4.61% in experiment [1]; 18.9% in [2]; -5.46% in experiment [3]; -1.46% in experiment [4]; 5.66% with Trypanosoma cruzi; 25.8% in [5]. The Percent Effect in experiment [6] was 14.1%; in the experiment filed under Homo sapiens, 6.42%; in experiment [7], 5.94%; in experiment [8], 13.4%; in experiment [9] it was -6.08%.
For the molecule `COc1ccnc(N2CCN(C(=O)Cc3ccc(C)s3)CC2)n1`, the Percent Effect was -2.28% in experiment [1]; -2.6% in experiment [2]; 5.06% in experiment [3]; 8.15% in experiment [4]; 2.84% in the experiment on Trypanosoma cruzi; -0.632% in experiment [5]. For the same molecule, the Percent Effect is 13.8% in experiment [6]; -7.95% in the experiment listed under Homo sapiens; 9.52% in experiment [7]; 25.9% in experiment [8]; -9.7% in experiment [9].
With `O=C(c1ccsc1)N1CCCC(c2cc(C(F)(F)F)[nH]n2)C1` (stereo unspecified), the Percent Effect in [1] is -8.76%; in experiment [2], 5.26%; in [3], 10.2%; in experiment [4], -0.389%; in the experiment on Trypanosoma cruzi it was -4.39%; in [5] it was 0.719%. The Percent Effect in experiment [6] was -2.12%; in the experiment filed under Homo sapiens, 24.2%; in [7], 0.493%; in experiment [8], 3.7%; in experiment [9], 7.08%.
Consider `O=C1N(c2ccccc2)Cc2nc(=O)[nH]n21`, for which the Percent Effect in experiment [1] is -6.16%; in experiment [2], 9.33%; in experiment [3], -6.52%; in experiment [4] it was 1.33%; with Trypanosoma cruzi, 1.38%; in experiment [5], -3.35%. In addition, the Percent Effect in experiment [6] was 12.2%; in the experiment filed under Homo sapiens, 8.42%; in experiment [7], 4.23%; in experiment [8], 10.3%; in experiment [9] it was -10.1%.
Take `COc1ccc(F)cc1C(C)NC(=O)Nc1nnc(C)s1` (stereo unspecified): the Percent Effect was -1.41% in experiment [1]; 10.8% in [2]; -8.69% in [3]; 27.9% in experiment [4]; 4.99% with Trypanosoma cruzi; 13.7% in experiment [5]. For the same molecule, the Percent Effect in [6] was found to be 9.7%; in the experiment filed under Homo sapiens it was 17.2%; in experiment [7] it was 5.38%; in experiment [8], 16.1%; in experiment [9], 3.4%.
